Reference: the supplement of paper PMC4840960
Where a name gives a salt, the structure may show the parent alone. ± gives the standard deviation of the averaged measurements.

Tests used:
[1] = test system: E18 rat cortical neuron-glia co-culture; experiment: fiber score / MBP score (myelination specific beyond OL differentiation) (ratio); higher = more myelination-specific MBP alignment; conditions: treatment time: 8 days (DIV5-DIV13)
How it was run: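 Fiber score divided by MBP score is the read-out; fiber score is continuous MBP fiber length per Olig2+ nucleus, and MBP score is thresholded MBP area × intensity per Olig2+ nucleus. Primary E18 rat cortical co-cultures were dissociated with papain and seeded at 20,000 cells/well on poly-d-lysine/laminin 96-well plates. Library compounds at 1 or 5 µM were given in myelination medium from DIV5 to DIV13, after which cells were fixed in 4 % paraformaldehyde, immunostained for MBP and Olig2 with DAPI, and imaged in four 10X fields per well in duplicate wells.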

[2] = test system: E18 rat cortical neuron-glia co-culture; experiment: myelination (MBP fiber length per Olig2+ nucleus), % of 1 µM DAPT response (DMSO = 0) (% of DAPT); higher = more myelination, active = 50 or more; conditions: treatment time: 8 days (DIV5-DIV13)
How it was run: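 Four 10X fields in each of duplicate wells were analysed after cultures were fixed in 4 % paraformaldehyde and immunostained for MBP and Olig2, with DAPI as the nuclear counterstain. The cultures were papain-dissociated primary E18 rat cortical co-cultures at 20,000 cells/well on poly-d-lysine/laminin 96-well plates, dosed with library compounds at 1 or 5 µM in myelination medium from DIV5 to DIV13. The myelination readout was continuous straight MBP fiber length per Olig2+ nucleus, with 0.1 % DMSO set to 0 and a 1 µM positive control set to 100.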

SMILES	fiber score / MBP score ([1]; 1 µM)	fiber score / MBP score ([1]; 5 µM)	myelination ([2]; 1 µM)	myelination ([2]; 5 µM)
COc1c(N2C[C@@H]3CCCN[C@@H]3C2)c(F)cc2c(=O)c(C(=O)O)cn(C3CC3)c12 [Moxifloxacin]	0.766	0.689	-12.3 (inactive)	-17.6 (inactive)
CCOC(=O)[C@@]1(CCCCCCOc2ccc(Cl)cc2)CO1 [Etomoxir]	0.693	0.645	-31 (inactive)	-26.2 (inactive)
CN(C)C(=O)C(CCN1CCC(O)(c2ccc(Cl)cc2)CC1)(c1ccccc1)c1ccccc1 [Loperamide]	0.58	0.368	-10.1 (inactive)	-21 (inactive)
CC(C)(C)NCC(O)c1cc(O)cc(O)c1 (stereo not given) [Terbutaline]	0.31	0.251	-15.9 (inactive)	-16.6 (inactive)
Nc1nc2c(ncn2COC(CO)CO)c(=O)[nH]1 [Ganciclovir]	0.944	1	-5.82 (inactive)	7.82 (inactive)
CC(=O)OCC(=O)[C@@]12OC(C)(C)O[C@@H]1C[C@H]1[C@@H]3C[C@H](F)C4=CC(=O)C=C[C@]4(C)[C@@]3(F)[C@@H](O)C[C@@]12C [Fluocinonide]	0.861	0.291	-38 (inactive)	-66.2 (inactive)
CC(C(=O)O)c1ccc(-c2ccccc2)c(F)c1 (stereo not given) [Flurbiprofen]	0.667 ± 0.24	0.793 ± 0.03	-16.8 (inactive)	-13.6 (inactive)
NS(=O)(=O)c1cc(C2(O)NC(=O)c3ccccc32)ccc1Cl (stereo not given) [Chlorthalidone]	1.29	1.09	18.9 (inactive)	7.87 (inactive)
O=C1Nc2ccccc2/C1=C1/Nc2ccccc2C1=O [Indirubin]	0.896	0.71	-4.48 (inactive)	-14.5 (inactive)
CN1CCN2c3ncccc3Cc3ccccc3C2C1 (stereo not given) [Remergil]	0.819	0.663	4.96 (inactive)	-19.4 (inactive)
Cc1cccc(C)c1NC(=O)C1CCCCN1C (stereo not given) [Mepivacaine]	0.728	0.864	-12.3 (inactive)	-4.33 (inactive)
CC1Cc2ccccc2N1NC(=O)c1ccc(Cl)c(S(N)(=O)=O)c1 (stereo not given) [Indapamide]	0.911	1.31	-4.93 (inactive)	6.67 (inactive)
CCOC(=O)c1ccc(OC(=O)CCCCCNC(=N)N)cc1 [Gabexate]	0.709	0.799	-20.3 (inactive)	-14.2 (inactive)
COC(=O)CCc1ccc(OCC(O)CNC(C)C)cc1 (stereo not given) [Esmolol]	1.07	0.988	2.16 (inactive)	-0.768 (inactive)
CO[C@H]1/C=C/O[C@@]2(C)Oc3c(C)c(O)c4c(O)c(c5c(nc6cc(C)ccn65)c4c3C2=O)NC(=O)/C(C)=C\C=C\[C@H](C)[C@H](O)[C@@H](C)[C@@H](O)[C@@H](C)[C@H](OC(C)=O)[C@@H]1C [Rifaximin]	0.779	0.73	-4.06 (inactive)	-12 (inactive)
CCN(CC)C(=O)C1(c2ccccc2)CC1CN (stereo not given) [Milnacipran]	0.697	0.817	-8.81 (inactive)	-7.54 (inactive)
C[C@@H]1O[C@@H](OC[C@H]2O[C@@H](Oc3c(-c4ccc(O)c(O)c4)oc4cc(O)cc(O)c4c3=O)[C@H](O)[C@@H](O)[C@@H]2O)[C@H](O)[C@H](O)[C@H]1O [Rutin]	0.757	0.905	-12 (inactive)	-4.44 (inactive)
O=C1CC2(CCCC2)CC(=O)N1CCNCC1COc2ccccc2O1 (stereo not given) [Binospirone]	0.768	0.49	-14.3 (inactive)	-17.9 (inactive)
CC(C)[N+]1(C)[C@@H]2CC[C@H]1C[C@@H](OC(=O)C(CO)c1ccccc1)C2 (stereo not given in full) [Ipratropium]	0.783	1.52	0.204 (inactive)	32.8 (inactive)
CCC1(c2ccccc2)C(=O)NCNC1=O [Primidone]	0.952	1.03	3.26 (inactive)	-3.74 (inactive)
CN1[C@@H](CC(=O)c2ccccc2)CCC[C@H]1C[C@H](O)c1ccccc1 [Lobeline]	0.981	0.451	2.9 (inactive)	-19.7 (inactive)
NC(Cc1cc(I)c(Oc2cc(I)c(O)c(I)c2)c(I)c1)C(=O)O (stereo not given) [Thyroxine]	0.768	1.19	-4.45 (inactive)	32 (inactive)
CC(N/C(=N\C#N)Nc1ccncc1)C(C)(C)C (stereo not given) [Pinacidil]	0.981	0.451	2.9 (inactive)	-19.7 (inactive)
CNC(=C[N+](=O)[O-])NCCSCc1ccc(CN(C)C)o1 [Ranitidine]	0.594	1.03	-19.6 (inactive)	-7.22 (inactive)
CC(C)[C@H](N)C(=O)OCCOCn1cnc2c(=O)nc(N)[nH]c21 [Valaciclovir]	0.731	0.774	-21.7 (inactive)	-19 (inactive)

SMILES	fiber score / MBP score ([1]; 1 µM)	fiber score / MBP score ([1]; 5 µM)	myelination ([2]; 1 µM)	myelination ([2]; 5 µM)
CN1CCC(=C2c3ccccc3CC(=O)c3sccc32)CC1 [Ketotifen]	1.03	0.58	-0.199 (inactive)	-13.6 (inactive)
COc1cc(C)nc(-n2nc(C)cc2OC)n1 [Epirizole]	0.549	0.623	-20.5 (inactive)	-13.2 (inactive)
Cc1ccc(-c2cc(C(F)(F)F)nn2-c2ccc(S(N)(=O)=O)cc2)cc1 [Celecoxib]	0.757	1.01	-5.22 (inactive)	-0.0582 (inactive)
CC(=O)OCC[N+](C)(C)C [Acetylcholine]	0.236	0.34	-17.4 (inactive)	-15.1 (inactive)
Cc1onc(-c2ccccc2)c1C(=O)N[C@@H]1C(=O)N2[C@@H]1SC(C)(C)[C@@H]2C(=O)O [Oxacillin]	0.974	0.897	-4.75 (inactive)	-10.5 (inactive)
NC(=O)OCC(COC(N)=O)c1ccccc1 [Felbamate]	0.591	0.769	-15.5 (inactive)	-10.2 (inactive)
CNCCC=C1c2ccccc2CCc2ccccc21 [Nortriptyline]	0.847	1.93	-1.74 (inactive)	54.7 (active)
O=C1Nc2ccc(Cl)cc2[C@@](C#CC2CC2)(C(F)(F)F)O1 [Efavirenz]	0.744	0.712	-8.9 (inactive)	11.1 (inactive)
CC(C)NCC(O)COc1cccc2[nH]ccc12 (stereo not given) [Pindolol]	1.07	0.955	-3.4 (inactive)	-3.46 (inactive)
N[C@@H](C(=O)N[C@@H]1C(=O)N2C(C(=O)O)=C(Cl)CS[C@H]12)c1ccccc1 [Cefaclor]	0.944	0.875	1.34 (inactive)	-10.6 (inactive)
Cc1ccc(NC(=O)c2ccc(CN3CCN(C)CC3)cc2)cc1Nc1nccc(-c2cccnc2)n1 [Imatinib mesylate]	0.424	0.773	-5.16 (inactive)	37.1 (inactive)
CC(C)[N+](C)(CCOC(=O)C1c2ccccc2Oc2ccccc21)C(C)C [Propantheline]	0.889	0.949	-4.45 (inactive)	3.32 (inactive)
CC(=O)NCCCCCCNC(C)=O [Hexamethylene bisacetamide]	0.663	0.981	-0.00866 (inactive)	-2.54 (inactive)
CCCN(CCC)S(=O)(=O)c1ccc(C(=O)O)cc1 [Probenecid]	0.973	1.44	0.863 (inactive)	11.7 (inactive)
CN(CCOc1ccc(NS(C)(=O)=O)cc1)CCc1ccc(NS(C)(=O)=O)cc1 [Dofetilide]	1.2	0.728	10.4 (inactive)	-13.2 (inactive)
CCc1c(C)[nH]c2c1C(=O)C(CN1CCOCC1)CC2 (stereo not given) [Molindone]	0.619	0.498	-21 (inactive)	-25.8 (inactive)
OC[C@H]1O[C@@H](Oc2cc(O)cc(/C=C/c3ccc(O)cc3)c2)[C@H](O)[C@@H](O)[C@@H]1O [Polydatin]	0.578	0.769	-20.3 (inactive)	-3.53 (inactive)
CCOC(=O)CCC(=O)O[C@H]1[C@H](O[C@@H]2[C@@H](C)[C@H](O[C@H]3C[C@@](C)(OC)[C@@H](O)[C@H](C)O3)[C@@H](C)C(=O)O[C@H](CC)[C@@](C)(O)[C@H](O)[C@@H](C)C(=O)[C@H](C)C[C@@]2(C)O)O[C@H](C)C[C@@H]1N(C)C [Erythromycin Ethylsuccinate]	0.639	0.642	-18 (inactive)	-16.3 (inactive)
C[C@]12C=CC(=O)C=C1CC[C@@H]1[C@@H]2C(=O)C[C@@]2(C)[C@H]1CC[C@]2(O)C(=O)CO [Prednisone]	0.839	0.736	-13.2 (inactive)	-10.1 (inactive)
CNCCCCOc1ccccc1Cc1ccccc1 [Bifemelane]	0.512	0.543	-39.7 (inactive)	-28.5 (inactive)
CCOC(=O)O[C@]1(C(=O)OCCl)CC[C@H]2[C@@H]3CCC4=CC(=O)C=C[C@]4(C)[C@H]3[C@@H](O)C[C@@]21C [Loteprednol etabonate]	0.604	0.881	-14.2 (inactive)	-1.58 (inactive)
CN(C)CCCN1c2ccccc2CCc2ccc(Cl)cc21 [Clomipramine]	1.05	0.899	-10.8 (inactive)	-23 (inactive)
Clc1ccc2c(c1)CCc1cccnc1C2=C1CCNCC1 [Desloratadine]	0.902	0.803	-12.9 (inactive)	-23.3 (inactive)
CC(C[N+](C)(C)C)OC(N)=O (stereo not given) [Bethanechol]	0.372	0.379	-14.3 (inactive)	-14.6 (inactive)
Nc1nc(=O)c2nc(CNc3ccc(C(=O)N[C@@H](CCC(=O)O)C(=O)O)cc3)cnc2[nH]1 [Folic acid]	0.994	0.627	-5.35 (inactive)	-17.3 (inactive)
